# Screening results from PubChem.
# MEKK2mut PB1 HTS: MEK5 binding signal on mutant MEKK2 PB1, primary screen, biochemical, multiplex bead flow cytometry, Alexa488-MEK5 | Alexa488-MEK5 binding to MEKK2 mutant | percent response, % at 10 µM | hit rate 0.35% among 290,000 | AID 1530, 2009; in the data active = percent response above about 24%, passing the limit was not always enough
# MEKK3 PB1 HTS: modulators of MEKK3-MEK5 PB1 binding, primary screen, biochemical, wildtype MEKK3, multiplex bead flow cytometry, Alexa488-MEK5 | Mitogen-activated protein kinase kinase kinase 3 (Homo sapiens), Q99759 | bead-based flow cytometry, Alexa488-MEK5 binding to MEKK3; actives lie on both sides; 0 = blocked by unlabeled MEK5, 100 = vehicle | binding response (% of control), % at 10 µM | hit rate 1.4% among 290,000;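 active = binding response more than 3 SD above or below the average of its plate-row segment, actives on both sides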;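 note: Alexa488 bead fluorescence after subtracting the streptavidin-only scavenger bead signal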
# MEKK2 WT-MEK5: modulators of MEK5 binding to wildtype MEKK2, primary screen, biochemical, multiplex bead flow cytometry, Alexa488-MEK5 | Mitogen-activated protein kinase kinase kinase 2 (Homo sapiens), Q9Y2U5 | Alexa488-MEK5 binding to MEKK2 WT; actives lie on both sides | binding response (% of control), % at 10 µM | hit rate 1.1% among 290,000 | AID 1531, 2009; in the data active = binding response below about 67% or above about 130%
# CendR NRP1 mod: modulators of CendR peptide binding to NRP-1, primary screen, biochemical, fluorescence polarization, uHTS; Neuropilin-1 (Homo sapiens), O14786; FAM-RPARPAR peptide binding to NRP-1; inhibition, % at 25 µM; hit rate 0.85% among 360,000; AID 602438, 2012;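 active = inhibition or corrected inhibition above about 18%, plus a signal ratio from 0.5 to 1.5, limit read from the data, passing the limit was not always enough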
# Target sequence (O14786 whole entry, looked up): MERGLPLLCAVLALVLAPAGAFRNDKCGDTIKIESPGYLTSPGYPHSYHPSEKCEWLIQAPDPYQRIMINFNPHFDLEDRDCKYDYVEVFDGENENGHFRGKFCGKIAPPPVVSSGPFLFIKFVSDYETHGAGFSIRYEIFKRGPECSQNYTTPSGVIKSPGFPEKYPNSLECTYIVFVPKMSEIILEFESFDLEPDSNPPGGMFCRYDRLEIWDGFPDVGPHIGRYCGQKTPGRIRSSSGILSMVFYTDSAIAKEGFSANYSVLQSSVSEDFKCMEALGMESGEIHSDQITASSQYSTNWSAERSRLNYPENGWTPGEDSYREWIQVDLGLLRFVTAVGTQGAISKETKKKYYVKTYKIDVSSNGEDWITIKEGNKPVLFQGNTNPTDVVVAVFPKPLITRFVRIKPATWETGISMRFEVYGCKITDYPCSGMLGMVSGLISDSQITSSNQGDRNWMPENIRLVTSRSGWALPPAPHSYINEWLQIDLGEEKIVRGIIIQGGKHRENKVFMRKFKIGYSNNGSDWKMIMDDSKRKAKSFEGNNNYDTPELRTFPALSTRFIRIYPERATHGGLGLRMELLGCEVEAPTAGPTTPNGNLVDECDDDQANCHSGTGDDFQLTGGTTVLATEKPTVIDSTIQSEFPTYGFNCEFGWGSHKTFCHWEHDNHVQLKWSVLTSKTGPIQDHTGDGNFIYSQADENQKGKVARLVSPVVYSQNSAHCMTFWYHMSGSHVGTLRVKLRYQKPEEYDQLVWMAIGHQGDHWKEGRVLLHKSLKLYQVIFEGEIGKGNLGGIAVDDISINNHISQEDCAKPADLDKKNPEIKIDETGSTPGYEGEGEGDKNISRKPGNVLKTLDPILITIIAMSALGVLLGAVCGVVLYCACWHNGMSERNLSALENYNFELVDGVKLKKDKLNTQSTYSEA
# SKN-1 inh: suppressors of acrylamide-induced Pgst-4::GFP reporter in worms, primary screen, SKN-1 inhibitor project, whole organism, uHTS, GFP/RFP fluorescence ratio, strain VP596; hit rate 0.49% among 360,000; inhibition, % at 21.8 µM; C. elegans VP596 Pgst-4::GFP/RFP ratio, 24 h;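 active = interference check ratio from 0.5 to 1.5 plus GFP to RFP signal ratio inhibition reaching or exceeding a fixed threshold, cut at about 30% in these data, passing the limit was not always enough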
# Starred values were filed as active, the others as inactive; nt = no result given; ! = not confirmed by another sample; [ ] = dose if it differs, or a comment. In the library only some 3.2% were active in any assay of this set; here they are far more common.
SMILES,MEKK2mut PB1 HTS,MEKK3 PB1 HTS,MEKK2 WT-MEK5,CendR NRP1 mod,SKN-1 inh
O=C(Nc1nnc(CCN2CCOCC2)s1)C1CCCCC1,-4.0,99.0,101.0,37.2*,9.9
COc1cc2sc3ccc(C#Cc4ccc(N)cc4)cc3c(=O)c2cc1OC,4.0,102.0,95.0,-4.0,39.7*
CC1(c2nnc(-c3ccc(Cl)cc3)o2)CC(c2c(Cl)cccc2Cl)=NO1 (stereo not drawn),4.0,105.0,105.0,7.2,5.7
Cc1[nH]c2c(ccc3cccnc32)c1C,-3.0,91.0,89.0,-3.7,15.7
CCOc1ccc(CCN2C(=S)N([C@@H](Cc3ccccc3)CN3CCC[C@@H]3CN3C(=S)NC[C@@H]3Cc3ccc(O)cc3)C[C@@H]2CC(C)C)cc1,nt,nt,nt,18.6*,12.1
O=C(O)[C@@H]1CCCN(S(=O)(=O)c2cccc3cccnc23)C1,nt,nt,nt,26.2*,0.0
COc1ccc(N2CS(=O)CC2=O)cc1 (stereo not drawn),-5.0,100.0,96.0,26.6*,-5.7
CCCNS(=O)(=O)c1cc2c3c(c1)CCN3C(=O)CC2,3.0,105.0,102.0,10.8,6.7
CCOC(=O)/C=C/COc1ccccc1[N+](=O)[O-],-6.0,97.0,91.0,28.4*,-7.0
CCOC(=O)C1=CCC(c2ccc(Cl)cc2)N(S(=O)(=O)c2ccc(C)cc2)C1 (stereo not drawn),nt,nt,nt,6.0,6.3
CCN(CC)c1ccc(S(=O)(=O)N2CCOCC2)cc1NC(=O)CNCc1cccc(Cl)c1,nt,nt,nt,3.8,6.3
COc1ccc(-c2c[n+](CC(=O)N3c4ccccc4Sc4ccccc43)c3n2CCC3)cc1,16.0,101.0,123.0,-4.4,-4.0
O=C(Nc1cc(Cl)ccc1N1CCOCC1)c1ccc(=O)[nH]c1,nt,nt,nt,-3.9,-1.9
O=C(CN1C(=O)NC(c2ccc(F)cc2)C1=O)NC1CCCCC1 (stereo not drawn),nt,nt,nt,20.7,-12.2
Cc1c(N=C/C=C2/N(C)c3ccccc3C2(C)C)c(=O)n(-c2ccccc2)n1C,1.0,76.0,-5.0*,-4.5,38.8*!
Cc1cccc(OCCn2c(-c3ccco3)nc3ccccc32)c1,7.0,107.0,108.0,27.9*,-16.0
O=C(NCc1cccnc1)c1ccc(-c2ccc(F)c(F)c2)c2ccoc12,nt,nt,nt,7.4,27.8
O=C(NCCCC1CCCC1)C1CCC(=O)N(Cc2ccc(Cl)cc2)C1 (stereo not drawn),-2.0,94.0,97.0,5.7,-25.2
O=C(CNC(=O)c1ccc(Br)cc1)NCC(=O)OCC(=O)c1ccc(F)cc1,3.0,104.0,107.0,26.1*,14.5
OC(c1ccc(F)cc1)(C1CCCCC1)C(CN1CCOCC1)c1ccccc1 (stereo not drawn),2.0,95.0,98.0,2.5,30.4
COC(=O)[C@H](CC(C)C)NS(=O)(=O)N(Cc1ccccc1)[C@@H](CC(C)C)C(=O)OC,nt,nt,nt,28.5*,7.9
CCc1nc2c(OCCOc3ccc(F)cc3)cccn2c1N(C=O)Cc1ccccc1,nt,nt,nt,-10.3,-24.2
CN(C)c1ccc(N2[C@@H](CC(=O)O)c3cc(C(F)(F)F)ccc3S2(=O)=O)cc1,-1.0,95.0,97.0,25.2*,8.6
COc1ccccc1Nc1nc(Cl)nc(Nc2ccccc2OC)n1,-4.0,101.0,104.0,26.1*,5.9
CCCCCCCCN1[C@@H](CC(=O)O)c2ccc(C(F)(F)F)cc2S1(=O)=O,2.0,103.0,105.0,27.5*,4.5
SMILES,MEKK2mut PB1 HTS,MEKK3 PB1 HTS,MEKK2 WT-MEK5,CendR NRP1 mod,SKN-1 inh
CC(C)(C)OC(=O)N1CCC(NC(=O)c2[nH]cnc2C(=O)Nc2cccc(Cl)c2)CC1,nt,nt,nt,32.9*,3.3
O=C(C[C@H]1CC[C@H]2[C@@H](COC[C@@H](O)CN2S(=O)(=O)c2ccccc2)O1)N[C@@H]1CCN(Cc2ccccc2)C1,nt,nt,nt,11.3,5.2
c1ccc(C(c2nnnn2Cc2ccco2)N2CCN(c3nc4ccccc4s3)CC2)cc1 (stereo not drawn),2.0,88.0,92.0,45.7*,5.2
O=C(NC1CC1)c1ccc(COc2ccc(F)cc2)o1,7.0,98.0,99.0,24.7*,-10.8
O=[N+]([O-])c1ccccc1NCCOc1ccccc1,-1.0,96.0,97.0,2.2,45.8*
COc1ccc(-n2c(C)cc(C(=O)CSc3ccc(NC(C)=O)cc3)c2C)cc1,0.0,100.0,101.0,42.4*,-2.3
CC(=O)N1N=C(N)SC12CCCC2,-1.0,89.0,97.0,1.5,0.3
CN1CCC(N(C)CC(=O)Nc2ccccc2N2CCOCC2)CC1,2.0,98.0,99.0,-2.9,39.5*
CN(C)c1ccc(/C=C/c2ccc3ccccc3[n+]2C)cc1,27.0,97.0,2.0*,-42.8,87.6
O=C(NCc1ccc(F)c(F)c1)c1ccc(-c2ccc(F)c(F)c2)c2ccoc12,nt,nt,nt,3.7,80.0*
COc1ccccc1N1CCN(S(=O)(=O)CCNC(=O)CCc2ccccc2)CC1,nt,nt,nt,-3.7,-11.1
O=C1C=CC2=C3c4cc(O)c(O)cc4CC3(O)COC2=C1O (stereo not drawn),nt,nt,nt,11.7,26.9
N#Cc1ccccc1NC(=O)COC(=O)CCc1ccccc1,6.0,104.0,105.0,17.2*,3.3
C[C@@H]1CN([C@@H](C)CO)C(=O)CCCn2nncc2CO[C@H]1CN(C)S(=O)(=O)c1ccc2ccccc2c1,nt,nt,nt,-4.4,-10.8
COC(=O)c1ccc(OC(=O)C2CSC3(C)CCC(=O)N23)cc1 (stereo not drawn),nt,nt,nt,-6.0,-6.0
N[C@@H](Cc1ccc(O)cc1)c1nnc([C@H](CO)NC(=O)C2CCNCC2)o1,7.0,105.0,104.0,21.8*,-0.6
CCCCOC(=O)Nc1ccc(C(C)C)cc1,2.0,96.0,101.0,-4.2,33.3*
COc1cccc(Cn2c(C(C)n3c(-c4cnccn4)nc4ccccc43)nc3ccccc32)c1 (stereo not drawn),nt,nt,nt,6.4,6.4
CC(O)CCc1nc2ccc(C(=O)O)cc2[nH]1 (stereo not drawn),nt,nt,nt,2.8,-20.7
COc1ccc2nc3ccccc3nc2c1N,6.0,101.0,100.0,29.2*,25.3
CCOC(=O)[C@]12CCC=C1N(Cc1ccc(Cl)cc1Cl)C(=O)[C@H](CC(=O)N1CCC(c3ccccc3)CC1)C2,nt,nt,nt,3.5,23.8
c1ccc(Cn2nnnc2C(c2ccccc2)N2CCN(c3nc4ccccc4s3)CC2)cc1 (stereo not drawn),-5.0,92.0,89.0,5.5,12.8
COc1ccc(NC(=O)CN(C)C2=NS(=O)(=O)c3ccccc32)cc1Cl,nt,nt,nt,-5.7,-4.1
